ELG1 DNA repair: inhibitors of ELG1-dependent DNA repair in HEK293T cells. HEK293T ELG1-luciferase reporter, luminescence, 16 h; DNA damage induced by 5-fluorouridine. Potency, µM (highest dose often 46.1 µM), usual class: inhibitors. 330,000 tested, 2.3% active; note: nearly all actives have a fitted effect of over 55% in size
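HEK293T cells expressing luciferase-tagged ELG1 (2,000/well) received 5-Fluorouridine plus compound or DMSO for 16 hr at 37 °C. Luciferase was read by ONE-Glo luminescence after 30 min at room temperature.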
IDH1 R132H inh: blocks human mutant IDH1 R132H enzyme. Potency, µM (titrated, usually from 76.6 µM), actives largely listed as inhibitors. AID 602179. IDH1-R132H enzyme, NADPH consumption, diaphorase/resazurin fluorescence. 390,000 tested, 0.093% active. O75874; note: nearly all actives have a fitted effect of over 65% in size
Target sequence (O75874 whole entry R132H, stated change not applied): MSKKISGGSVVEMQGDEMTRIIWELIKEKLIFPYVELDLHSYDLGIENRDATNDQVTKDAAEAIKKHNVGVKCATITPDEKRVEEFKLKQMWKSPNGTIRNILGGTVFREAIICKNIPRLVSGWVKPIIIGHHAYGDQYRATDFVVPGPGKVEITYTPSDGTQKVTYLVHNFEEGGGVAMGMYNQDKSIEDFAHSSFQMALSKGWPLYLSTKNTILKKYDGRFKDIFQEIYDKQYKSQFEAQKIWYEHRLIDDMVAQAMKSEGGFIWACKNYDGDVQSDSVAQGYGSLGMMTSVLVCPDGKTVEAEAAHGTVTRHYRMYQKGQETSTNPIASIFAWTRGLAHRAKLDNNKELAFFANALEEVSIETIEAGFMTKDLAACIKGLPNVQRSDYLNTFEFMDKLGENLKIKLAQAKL
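IDH1-R132H (0.5 ug/mL dispensed) in pH 7.5 Tris buffer was preincubated 30 min with compound, then given a substrate mix of 0.016 mM NADPH and 2 mM alpha-KG for 80 min at room temperature; remaining NADPH was read by diaphorase/resazurin fluorescence.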
A549 tox: counter-screen for Nrf2 inhibitors: cytotoxicity in A549 cells | Potency, µM (doses to about 46 µM), hits mostly inhibitors | AID 504648 | 390,000 tested, 0.16% active | A549 ARE-Fluc cells, CellTiter-Fluor viability, 18-24 h
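Cytotoxicity counterscreen: CellTiter-Fluor fluorescence was measured in A549 ARE_Fluc cells after 18-24 h of compound exposure in a concentration series. The subsequent BugLite luminescent read reports ARE-luciferase activity.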
Nrf2 ARE act: Nrf2 pathway activation | 410,000 tested, 0.31% active | Potency, µM (titrated, usually from 46.1 µM), hits mostly activators | AREc32 ARE-luciferase reporter (MCF7-derived line), luminescence, 24 h; note: nearly all actives have a fitted effect of over 65% in size
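AREc32 cells carrying an ARE-driven firefly luciferase, 1000 cells/well in OPTI-MEM with 5% FBS, dosed after overnight attachment and incubated 24 hr at 37 deg C. Steady-Glo luminescence read after 30 min at RT.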
Nrf2 inh: blocks Nrf2 signaling | A549 ARE-Fluc reporter, luciferase luminescence, 18-24 h | Potency, µM (series often up to 46 µM), hits mostly inhibitors | 360,000 tested, 2.1% active; note: nearly all actives have a fitted effect of over 60% in size
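Quantitative HTS in A549 cells stably bearing an antioxidant response element-firefly luciferase construct. Inhibition of Nrf2-driven transcription was scored by luminescence after 18-24 h of compound exposure at 37 °C.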
Large screens that a line does not name were inactive. In the library only some 3.8% were active in any assay of this set; here they are far more common. Calls come from the whole dose curve; as a rule, active = well fitted curve in the direction sought with a large enough effect; inconclusive = small, poorly fitted or top-dose-only effect, or another doubt; inactive = no such curve, though single readings can be large; an effect the other way counts as inactive or inconclusive.

COc1ccc(NC(=O)c2ccc(-c3nc(CSc4ccc(C)cc4)c(C)o3)cc2)cc1Cl	Nrf2 inh 23µM (no result: ELG1 DNA repair)
Cc1ccc(NC(=O)c2ccc(F)c(S(=O)(=O)N3CCOCC3)c2)cc1F	Nrf2 inh 13µM
CCOC(=O)[C@@H]1[C@H]2COc3ccc(Br)cc3[C@@H]2N2C(=O)N(c3ccc(C(F)(F)F)cc3)C(=O)[C@]12C	none
O=[N+]([O-])c1ccc(N/N=C/c2sc(N3CCOCC3)nc2-c2ccccc2)c(S(=O)(=O)Nc2ccccc2Cl)c1	ELG1 DNA repair inconclusive, A549 tox 9.2µM, Nrf2 inh 2.59µM
Cc1nnc(Sc2cc(NCCO)c([N+](=O)[O-])c3nonc23)s1	A549 tox 25.9µM, Nrf2 inh inconclusive
Cc1nc2cc(NC(=O)c3ccc(S(=O)(=O)N(C)c4ccccc4)cc3)ccc2o1	Nrf2 inh 8.2µM
O=C(O)c1cc([N+](=O)[O-])ccc1N1CCC(Cc2ccccc2)CC1	A549 tox inconclusive, Nrf2 inh inconclusive
CCCn1c(C)cc(C(=O)CN2C(=O)c3ccccc3S2(=O)=O)c1C	none (no result: ELG1 DNA repair, A549 tox, Nrf2 inh)
COc1ccc(Cc2nnc(N/N=C/c3ccc(O)cc3)[nH]c2=O)cc1OC	ELG1 DNA repair 5.8µM, Nrf2 inh inconclusive
CCN1C(=O)[C@@H]2[C@@H](c3ccc(-c4ccccc4)cc3)N3CCC[C@@]3(C(=O)OC)[C@@H]2C1=O	none
CCCC(NC(=S)NCC1CCCO1)C12CC3CC(CC(C3)C1)C2 (stereo not given)	ELG1 DNA repair inconclusive, Nrf2 inh 15µM
COc1cccc(C(=O)Nc2cccc(C(=O)OCc3cc(=O)n4c(C)csc4n3)c2)c1	none (no result: ELG1 DNA repair, Nrf2 inh)
COC(=O)c1ccc(Cn2cnc3c(cnn3-c3ccc(C)c(C)c3)c2=O)o1	ELG1 DNA repair inconclusive, Nrf2 inh 23µM
COCCNC(=S)N1CCC(C(=O)c2ccc(F)cc2)CC1	Nrf2 inh inconclusive (no result: ELG1 DNA repair)
CCc1n(CC(O)COC2CCCCC2)c2ccccc2[n+]1C (stereo not given)	none
COc1ccc(C2CC(C(F)(F)F)n3nc(C(=O)NCc4c(C)nn(C)c4C)c(Cl)c3N2)cc1 (stereo not given)	ELG1 DNA repair inconclusive, Nrf2 inh 21µM
O=C(NCC1CCCO1)c1cc([N+](=O)[O-])ccc1N1CCC(Cc2ccccc2)CC1 (stereo not given)	ELG1 DNA repair 23µM, A549 tox inconclusive, Nrf2 inh inconclusive
O=S1(=O)N=C(Oc2ccc(-c3ccccc3)cc2)c2ccccc21	none (no result: ELG1 DNA repair, IDH1 R132H inh, Nrf2 ARE act)
CCOn1c(=O)c(=O)n(OCc2ccccc2)c2ccccc21	Nrf2 ARE act 22µM (no result: Nrf2 inh)
CCn1c(SCC(=O)Nc2cccc(Cl)c2)nnc1-c1nonc1NC(C)=O	none (no result: ELG1 DNA repair)
O=C(Nc1ccc(Cl)c(Cl)c1)c1cccc(S(=O)(=O)NCc2cccnc2)c1	ELG1 DNA repair inconclusive, Nrf2 inh 15µM
Cc1noc(C)c1COc1cccc(C(=O)Nc2ccc(Br)cc2F)c1	ELG1 DNA repair inconclusive, A549 tox inconclusive, Nrf2 inh 23µM
CC(C)CN(C(=O)COC(=O)c1ccc([N+](=O)[O-])s1)c1c(N)n(Cc2ccccc2)c(=O)[nH]c1=O	none
COc1ccc(C(=O)/C(=C\c2ccco2)N2C=CC=CC2=C(C#N)C#N)cc1	ELG1 DNA repair inconclusive, A549 tox 18.4µM, Nrf2 ARE act inconclusive, Nrf2 inh inconclusive
COc1ccc(CNC(=O)Cn2c(=O)cc(C)c3c(C)nn(-c4cccc(Cl)c4C)c32)cc1	none (no result: ELG1 DNA repair)
CCN(CC)S(=O)(=O)c1ccc2oc(C(=O)NCc3ccc(C)cc3)c(C)c2c1	ELG1 DNA repair inconclusive, Nrf2 inh 16µM
CCOc1cc(/C=C/c2ccc3cccc([N+](=O)[O-])c3n2)cc(Cl)c1O	ELG1 DNA repair 8.2µM, Nrf2 ARE act inconclusive, Nrf2 inh inconclusive
Cc1ccc(N2C(=O)CC(Cc3cccc(C)c3)C2=O)cc1 (stereo not given)	none
CCC(=O)N1CCN(c2ccc(NC(=O)COc3ccc(C)cc3C)cc2)CC1	Nrf2 inh inconclusive
COc1cc(CN(C)C(C)C(=O)Nc2ccc([N+](=O)[O-])cc2Cl)ccc1OC(F)F (stereo not given)	ELG1 DNA repair 16µM
O=C(c1ccco1)N1CCN(c2nc(C3CC3)nc3sc4c(c23)CCCC4)CC1	ELG1 DNA repair inconclusive, A549 tox inconclusive, Nrf2 inh 23µM
O=C(NCc1nc2ccccc2[nH]1)C1=C[C@@H](c2ccccc2)C[C@@H](OCc2ccc(CO)cc2)O1	none
COc1ccc(OC)c(C2CC(=O)c3c([nH]c(C(=O)OCC4CCCO4)c3C)C2)c1 (stereo not given)	ELG1 DNA repair 10µM, Nrf2 inh inconclusive
COc1ccc(NC(=O)c2ccc(-c3nc(CSc4ccccc4)c(C)o3)cc2)cc1OC	Nrf2 inh inconclusive (no result: ELG1 DNA repair)
COCCCNc1nc2ccccc2nc1NS(=O)(=O)c1ccc(Cl)cc1	none
Cc1cccc(Nc2nc(-c3ccccc3)c(C(=O)Nc3cccnc3)s2)c1	ELG1 DNA repair 13µM
O=C(Nc1ccc(N2CCCC2)c(Cl)c1)c1ccco1	ELG1 DNA repair inconclusive, Nrf2 inh inconclusive
Cc1nc(C)c(-c2csc(Nc3ccc(N)cc3)n2)s1	ELG1 DNA repair inconclusive, Nrf2 inh 21µM
COc1ccc(-n2cnc3c(c2=N)C(c2cccc(OC)c2)c2c(ccc4ccccc24)O3)cc1 (stereo not given)	Nrf2 inh inconclusive (no result: ELG1 DNA repair, IDH1 R132H inh, Nrf2 ARE act)
Cc1ccc(NC(=O)c2ccc([N+](=O)[O-])s2)cc1S(=O)(=O)N1CCOCC1	ELG1 DNA repair 6.5µM, A549 tox inconclusive, Nrf2 ARE act inconclusive, Nrf2 inh inconclusive
CCCCn1ccnc1C(=O)c1cccc(S(=O)(=O)N2CC(C)CC(C)C2)c1 (stereo not given)	ELG1 DNA repair 21µM
O=c1oc2ccccc2c(Nc2ccc(O)cc2)c1[N+](=O)[O-]	Nrf2 ARE act inconclusive
CCn1cc(C(=O)NCC(OC)OC)c(=O)c2cc(S(=O)(=O)N(C)C3CCCCC3)ccc21	ELG1 DNA repair 9.2µM
Cc1ccccc1NC1=C/C(=N\S(=O)(=O)c2cccs2)c2ccccc2C1=O	ELG1 DNA repair 3.7µM, A549 tox inconclusive, Nrf2 inh inconclusive
O=C1c2ccccc2C(=O)N1c1cccc(Cl)c1	none (no result: ELG1 DNA repair, IDH1 R132H inh, Nrf2 ARE act)
